Assay results taken from PubChem BioAssay.
Results with a measured potency or affinity are listed apart. Records with an inconclusive call do not appear. The source made the active and inactive calls.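 How the source made its calls: active means fitted half-maximal concentration for viability loss no higher than twice the top valid dose, in every repeat run; inconclusive means repeat runs disagree, flat partial loss, or poor curve fit; inactive means the rest.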

Experiment: cytotoxicity in IOSE-T80 ovarian epithelial cells, dose response, selectivity assay for PAX8 inhibitor project, cell-based, cherry-pick (AID 687032);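 further: cells exposed to compound for 96 h before reading; 0% = neutral control wells and -100% = 2 µM mitoxantrone kill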
Conditions: CellTiterGlo ATP luminescence, 96 h; series mostly up to 35 µM; activity change, negative = viability loss: at the top concentration
In the case of `COc1ccc(-c2sc3ccccc3c2-c2ccc(OCCN(C)C)cc2)cc1`, the “activity change, negative = viability loss” value is reported as 5.8% (inactive). For `COc1ccc(N(C(=O)CCl)C(C(=O)NCCc2ccccc2)c2cccs2)cc1Cl` (stereo not drawn), the “activity change, negative = viability loss” value was 10.1% (inactive). For `Cc1nn(-c2ccccc2)c(Cl)c1CN(C(=O)CCl)c1ccc(Cl)cc1`, the “activity change, negative = viability loss” value was 11.4% (inactive).
